Reference: PubChem BioAssay (Tox21)
Values without a mark were called inactive. A call without a number means that no potency is given here. Activity calls are given as the source filed them. Unless noted, calls come from the whole dose curve; as a rule, active = well fitted curve in the direction sought with a large enough effect in the repeat runs; inconclusive = weak or mixed curves; inactive = no such curve, though single readings can be large; an effect the other way counts as inactive or inconclusive.

Columns and labels:
[1] = qHTS assay to identify small molecule antagonists of the thyroid receptor (TR) signaling pathway - cell viability counter screen (AID 743064); note: nearly all actives have a fitted effect of over 50% in size
How it was run: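 GH3.TRE-Luc rat pituitary cells carrying a TRE-luciferase reporter were treated with compound plus 1 nM T3 (final) for 23.5 h at 37 °C. Viability was then read in the same wells by CellTiter-Fluor fluorescence after a further 30 min.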

[2] = qHTS assay to identify small molecule antagonists of the thyroid receptor (TR) signaling pathway (AID 743065); note: series mostly up to about 70 µM; nearly all actives have a fitted effect of over 55% in size
How it was run: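 GH3.TRE-Luc rat pituitary cells carrying two TR response elements driving luciferase were plated for 4 h, given compound plus 1 nM T3 (final), and incubated 23.5 h at 37 C. ONE-Glo luminescence measured reporter inhibition; CellTiter-Fluor fluorescence tracked cytotoxicity.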

[3] = system: thyroid hormone receptor (rat, GH3 cells); assay: qHTS assay to identify small molecule agonists of the thyroid receptor (TR) signaling pathway (AID 743066; calls by dose curve)
[4] = target: Estrogen receptor (Homo sapiens) (UniProt P03372); assay: qHTS assay to identify small molecule antagonists of the estrogen receptor alpha (ER-alpha) signaling pathway (AID 743069; active = well fitted curve in the direction sought with a large enough effect in the signal ratio in the repeat runs, not every such curve was filed as active; inconclusive = weak or mixed curves, or effect the other way; inactive = no such curve, though single readings can be large or run the other way; the % refers to the signal ratio)
Sequence of Estrogen receptor (Homo sapiens) (P03372 whole entry, looked up): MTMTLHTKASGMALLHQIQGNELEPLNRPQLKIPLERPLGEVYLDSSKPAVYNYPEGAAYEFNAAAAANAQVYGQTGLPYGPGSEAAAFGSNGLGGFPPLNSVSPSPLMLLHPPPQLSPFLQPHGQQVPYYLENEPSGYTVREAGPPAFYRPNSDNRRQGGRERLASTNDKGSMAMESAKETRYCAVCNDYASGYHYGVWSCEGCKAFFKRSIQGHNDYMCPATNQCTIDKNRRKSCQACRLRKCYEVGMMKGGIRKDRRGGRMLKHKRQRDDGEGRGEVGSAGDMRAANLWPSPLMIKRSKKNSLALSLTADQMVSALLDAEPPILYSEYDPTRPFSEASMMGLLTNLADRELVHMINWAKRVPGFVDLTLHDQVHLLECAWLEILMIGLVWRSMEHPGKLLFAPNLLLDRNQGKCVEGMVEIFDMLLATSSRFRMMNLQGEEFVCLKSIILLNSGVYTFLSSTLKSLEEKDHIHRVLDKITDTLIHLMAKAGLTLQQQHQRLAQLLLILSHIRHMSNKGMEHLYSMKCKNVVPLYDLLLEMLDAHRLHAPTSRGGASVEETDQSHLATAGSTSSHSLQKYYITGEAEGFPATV
How it was run: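 HEK293 cells stably carrying an ER-alpha-UAS-bla beta-lactamase reporter were pre-cultured overnight in 2% charcoal-stripped FBS medium. Test compounds in DMSO were added together with 17beta-estradiol for 18 hr at 37C. Read-out was fluorescence after 2 hr with LiveBLAzer B/G FRET substrate at room temperature.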

[5] = qHTS assay to identify small molecule antagonists of the estrogen receptor alpha (ER-alpha) signaling pathway - cell viability counter screen (AID 743074; calls by dose curve; note: nearly all actives have a fitted effect of over 45% in size)
[6] = target: Estrogen receptor (Homo sapiens) (UniProt P03372); assay: qHTS assay to identify small molecule agonists of the estrogen receptor alpha (ER-alpha) signaling pathway (AID 743075; calls by dose curve; note: potency is the fitted concentration of half-maximal effect)
[7] = target: Estrogen receptor (Homo sapiens) (UniProt P03372); assay: qHTS assay to identify small molecule agonists of the estrogen receptor alpha (ER-alpha) signaling pathway using the BG1 cell line (AID 743079); note: nearly all actives have a fitted effect of over 20% in size; note: potency is the fitted concentration of half-maximal effect
[8] = qHTS assay to identify small molecule antagonists of the estrogen receptor alpha (ER-alpha) signaling pathway using the BG1 cell line - cell viability counter screen (AID 743081);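 note: compound given together with 17beta-estradiol as the ER stimulus; series mostly up to about 70 µM; nearly all actives have a fitted effect of over 45% in size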
Aromatase (Homo sapiens) = Aromatase (Homo sapiens) (UniProt P11511); assay: qHTS assay to identify aromatase inhibitors (AID 743083); note: series mostly up to about 70 µM; nearly all actives have a fitted effect of over 55% in size
Sequence of Aromatase (Homo sapiens) (P11511 whole entry, looked up): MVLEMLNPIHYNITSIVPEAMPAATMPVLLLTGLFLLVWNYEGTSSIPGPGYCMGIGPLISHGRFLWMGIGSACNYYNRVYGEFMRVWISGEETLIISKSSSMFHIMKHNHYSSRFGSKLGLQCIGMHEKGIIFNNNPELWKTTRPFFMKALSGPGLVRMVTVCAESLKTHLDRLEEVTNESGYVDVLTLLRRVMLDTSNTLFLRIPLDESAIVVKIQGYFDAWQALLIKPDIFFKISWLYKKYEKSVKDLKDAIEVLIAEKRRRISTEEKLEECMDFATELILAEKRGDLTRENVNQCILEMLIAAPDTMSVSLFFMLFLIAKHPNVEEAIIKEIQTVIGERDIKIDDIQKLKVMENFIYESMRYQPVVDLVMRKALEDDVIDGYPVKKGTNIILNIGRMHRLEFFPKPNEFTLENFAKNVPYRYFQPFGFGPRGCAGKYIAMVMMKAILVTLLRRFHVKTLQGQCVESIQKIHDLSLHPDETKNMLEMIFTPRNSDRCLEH

[9] = qHTS assay to identify aromatase inhibitors - cell viability counter screen (AID 743084);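 note: cells stimulated with testosterone during compound exposure; nearly all actives have a fitted effect of over 55% in size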
[10] = target: Aryl hydrocarbon receptor (Homo sapiens) (UniProt P35869); assay: qHTS assay to identify small molecule that activate the aryl hydrocarbon receptor (AhR) signaling pathway (AID 743085);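 note: HG2L7.5c1 human HepG2 liver cells with stably integrated DRE-driven firefly reporter; series mostly up to about 70 µM; nearly all actives have a fitted effect of over 15% in size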
Sequence of Aryl hydrocarbon receptor (Homo sapiens) (P35869 whole entry, looked up): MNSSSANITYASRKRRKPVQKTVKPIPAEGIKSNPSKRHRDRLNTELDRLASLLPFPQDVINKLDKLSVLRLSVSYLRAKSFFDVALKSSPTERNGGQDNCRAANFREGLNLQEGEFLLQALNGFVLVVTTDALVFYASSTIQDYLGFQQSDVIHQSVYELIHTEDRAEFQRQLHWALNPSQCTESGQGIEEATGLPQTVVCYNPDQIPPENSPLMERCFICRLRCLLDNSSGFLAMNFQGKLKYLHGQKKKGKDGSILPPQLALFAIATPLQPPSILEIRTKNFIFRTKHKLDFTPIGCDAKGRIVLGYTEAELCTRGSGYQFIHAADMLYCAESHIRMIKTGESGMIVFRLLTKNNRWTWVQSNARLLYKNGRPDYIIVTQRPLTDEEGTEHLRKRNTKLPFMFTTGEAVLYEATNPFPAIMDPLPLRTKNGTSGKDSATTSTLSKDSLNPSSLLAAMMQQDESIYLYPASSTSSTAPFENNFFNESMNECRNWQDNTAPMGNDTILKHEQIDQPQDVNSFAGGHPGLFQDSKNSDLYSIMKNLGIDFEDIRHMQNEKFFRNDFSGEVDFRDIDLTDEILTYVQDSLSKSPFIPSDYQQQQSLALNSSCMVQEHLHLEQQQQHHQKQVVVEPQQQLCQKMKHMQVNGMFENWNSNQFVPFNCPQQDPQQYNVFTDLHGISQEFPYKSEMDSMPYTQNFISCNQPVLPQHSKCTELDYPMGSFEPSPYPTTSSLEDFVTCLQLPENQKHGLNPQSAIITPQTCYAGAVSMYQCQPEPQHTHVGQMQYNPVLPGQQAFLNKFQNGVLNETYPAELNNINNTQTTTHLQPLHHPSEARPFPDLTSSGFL
How it was run: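 HepG2 cells (HG2L7.5c1) stably carrying a firefly luciferase reporter driven by 20 dioxin responsive elements were exposed to compound for 24 h at 37C after a 5 h settling period; luminescence rise (ONE-Glo) indicated activation.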

[11] = qHTS assay to identify small molecule that activate the aryl hydrocarbon receptor (AhR) signaling pathway - cell viability counter screen (AID 743086);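 note: HepG2 liver cells carrying the AhR DRE luciferase reporter; series mostly up to about 70 µM; nearly all actives have a fitted effect of over 45% in size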
How it was run: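 HepG2-AhR-luc (HG2L7.5c1) cells, 4000/well, were preincubated 5 h at 37C, exposed to compound in qHTS format for 24 hr at 37C, then given CellTiter-Fluor for 30 min; viability was read as fluorescence in the reporter wells.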

[12] = target: Peroxisome proliferator-activated receptor gamma (Homo sapiens) (UniProt P37231); assay: qHTS assay to identify small molecule agonists of the peroxisome proliferator-activated receptor gamma (PPARg) signaling pathway (AID 743094; active = well fitted activation curve with a large enough effect in the signal ratio in the repeat runs, not every such curve was filed as active; inconclusive = weak or mixed curves, or effect the other way; inactive = no such curve, though single readings can be large or run the other way; the % refers to the signal ratio)
Sequence of Peroxisome proliferator-activated receptor gamma (Homo sapiens) (P37231 whole entry, looked up): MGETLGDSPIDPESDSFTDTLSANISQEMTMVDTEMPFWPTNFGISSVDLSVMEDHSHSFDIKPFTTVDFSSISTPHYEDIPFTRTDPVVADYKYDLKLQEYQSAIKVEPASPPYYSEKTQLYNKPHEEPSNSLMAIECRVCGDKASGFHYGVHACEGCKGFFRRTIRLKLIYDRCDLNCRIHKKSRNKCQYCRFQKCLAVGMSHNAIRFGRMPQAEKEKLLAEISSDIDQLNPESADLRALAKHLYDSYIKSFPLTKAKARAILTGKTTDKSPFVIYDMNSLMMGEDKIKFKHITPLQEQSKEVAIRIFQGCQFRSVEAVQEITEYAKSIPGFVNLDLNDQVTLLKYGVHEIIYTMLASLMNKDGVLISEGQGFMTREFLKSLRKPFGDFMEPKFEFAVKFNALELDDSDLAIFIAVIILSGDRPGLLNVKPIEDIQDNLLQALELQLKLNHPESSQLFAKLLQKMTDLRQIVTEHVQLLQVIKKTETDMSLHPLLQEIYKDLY
How it was run: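 Compounds dissolved in DMSO were added to PPARg UAS-bla HEK293H cells for 17 h at 37C, and reporter expression was quantified by fluorescence intensity after 1 h with LiveBLAzer B/G FRET substrate.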

[13] = qHTS assay to identify small molecule antagonists of the peroxisome proliferator-activated receptor gamma (PPARg) signaling pathway - cell viability counter screen (AID 743194); note: nearly all actives have a fitted effect of over 55% in size
How it was run: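 PPARg-UAS-bla HEK293H cells were plated, rested 5 h at 37 C, then treated with compounds plus rosiglitazone (50 nM final) for 17 h at 37 C; viability was then read by CellTiter-Glo luminescence after 30 min at room temperature.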

[14] = qHTS assay for small molecule agonists of the antioxidant response element (ARE) signaling pathway (AID 743202; active = well fitted activation curve with a large enough effect in the signal ratio in the repeat runs, not every such curve was filed as active; inconclusive = weak or mixed curves, or effect the other way; inactive = no such curve, though single readings can be large or run the other way; the % refers to the signal ratio)
How it was run: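 Read-out: LiveBLAzer B/G FRET substrate fluorescence after 2 h at room temperature, following 16 h compound treatment at 37 C of HepG2 cells carrying an ARE-driven beta-lactamase reporter.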

[15] = qHTS assay for small molecule agonists of the antioxidant response element (ARE) signaling pathway - cell viability counter screen (AID 743203; calls by dose curve; note: nearly all actives have a fitted effect of over 55% in size)
How it was run: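 Following 16 hrs of compound treatment at 37C, HepG2 cells with an ARE-controlled beta-lactamase gene were lysed with CellTiter-Glo. Luminescence was read after 30 min at room temperature.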

[16] = qHTS assay for small molecule activators of the heat shock response signaling pathway - cell viability counter screen (AID 743209); note: nearly all actives have a fitted effect of over 50% in size
How it was run: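 Readout: CellTiter-Glo luminescence, 30 min at room temperature. System: HSE-bla HeLa cells, 1500/well, plated overnight. Treatment: compounds in DMSO, 5 h at 37 C.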

[17] = qHTS assay for small molecule activators of the heat shock response signaling pathway (AID 743210; active = well fitted activation curve with a large enough effect in the signal ratio in the repeat runs, with a control signal flat, not every such curve was filed as active; inconclusive = weak or mixed curves; the % refers to the signal ratio; note: series mostly up to about 63 µM)
How it was run: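 HSE-bla HeLa cells (beta-lactamase reporter under heat shock response elements) were exposed to compounds for 5 h at 37 C, then loaded with LiveBLAzer B/G FRET substrate for 2.5 h at room temperature before fluorescence reading.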

[18] = qHTS assay to identify small molecule antagonists of the estrogen receptor alpha (ER-alpha) signaling pathway using the BG1 cell line (AID 743080; calls by dose curve;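 note: BG1 cells stimulated with 17beta-estradiol alongside compound; series mostly up to about 70 µM; nearly all actives have a fitted effect of over 25% in size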)
How it was run: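 Luciferase inhibition measured with ONE-Glo after 30 min at RT in BG1Luc4E2 cells given test compounds and 17beta-estradiol for 21.5 h at 37 C; CellTiter-Fluor viability read in the same wells beforehand.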

[19] = target: Peroxisome proliferator-activated receptor gamma (Homo sapiens) (UniProt P37231); assay: qHTS assay to identify small molecule antagonists of the peroxisome proliferator-activated receptor gamma (PPARg) signaling pathway (AID 743191; calls by dose curve; note: series mostly up to about 63 µM; nearly all actives have a fitted effect of over 30% in size)
How it was run: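 GeneBLAzer PPARg UAS-bla HEK293H cells carrying a UAS-driven beta-lactamase reporter were plated at 3000 cells/well, preincubated 5 h at 37C, then given compound for 17 h at 37C; LiveBLAzer B/G FRET substrate was read after 1 h at room temperature.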

Row | SMILES | Potency [1] | Potency [2] | outcome [3] | Potency [4] | Potency [5] | Potency [6] | Potency [7] | outcome [8] | outcome (Aromatase (Homo sapiens)) | Potency [9] | Potency [10] | Potency [11] | Potency [12] | outcome [13] | Potency [14] | outcome [15] | outcome [16] | outcome [17] | Potency [18] | Potency [19]
1 | CN(C)C(=O)Oc1cccc([N+](C)(C)C)c1 | inactive | inactive | inactive | inactive | inactive | inactive | inactive | inactive | inactive | inactive | inactive | inactive | inactive | inactive | inactive | inactive | inactive | inactive |  | 
2 | CN(C)CCCN(C)CCCN(C)C | inactive | inactive | inactive | inactive | inactive | inactive |  | inactive | inactive | inactive |  |  | inactive | inactive | inactive | inactive | inactive | inactive | inactive | inactive
3 | CC(=O)NC(=O)c1ccccc1O | inactive | inactive | inactive | inactive | inactive | inactive | inactive | inactive | inactive | inactive | inactive | inactive | inactive | inactive | inactive | inactive | inactive | inactive |  | inactive
4 | COc1ccc2cc1Oc1cc3c(cc1OC)CC[N+](C)(C)[C@H]3Cc1ccc(cc1)Oc1c(OC)c(OC)cc3c1[C@@H](C2)[N+](C)(C)CC3 | inactive | inactive | inactive | inactive | inactive | inactive | inactive | inactive | inactive | inactive | inactive |  | inactive |  | inactive | inactive | inactive | inactive |  | inactive
5 | CC1(C)OC[C@@H](COC(=O)CCc2ccc(OC[C@@H](O)CNCCNC(=O)N3CCOCC3)cc2)O1 | inactive | inactive | inactive | inactive | inactive | inactive | inactive | inactive | inactive | inactive |  |  |  | inactive |  | inactive | inactive |  |  | inactive
6 | c1ccc(Cc2ccccc2)cc1 | inactive | inactive | inactive | inactive | inactive | inactive | inactive | inactive | inactive | inactive |  | inactive |  | inactive | inactive | inactive | inactive | inactive | inactive | inactive
7 | CCCCc1ccc2c(n1)[C@@H](c1ccc(OC)cc1C[C@H](C)C(=O)O)[C@H](C(=O)O)[C@H]2c1ccc2c(c1)OCO2 | inactive | inactive | inactive | inactive | inactive | inactive | inactive | inactive | inactive | inactive | inactive | inactive | inactive | inactive | inactive | inactive | inactive | inactive |  | inactive
8 | O=C(CO)[C@@H](O)[C@H](O)[C@H](O)CO | inactive | inactive | inactive | inactive | inactive | inactive | inactive | inactive | inactive | inactive | inactive | inactive | inactive | inactive | inactive | inactive |  | inactive |  | 
9 | CCOC(=O)C1=NOC(c2ccccc2)(c2ccccc2)C1 | inactive | inactive | inactive | inactive | inactive | inactive | inactive | inactive | inactive | inactive | inactive |  | inactive | inactive | inactive | inactive | inactive | inactive |  | inactive
10 | CC1=CCC(O)(C(C)C)CC1 (centres undefined) | inactive | inactive | inactive | inactive | inactive | inactive |  | inactive | inactive | inactive | inactive | inactive |  | inactive | inactive |  | inactive | inactive | inactive | inactive
11 | CC(C)(C)OC(=O)c1cccc(N)c1 | inactive | inactive | inactive | inactive | inactive | 56.4 µM [inconclusive] (active) | 31.4 µM (active) | inactive | inactive | inactive |  | inactive | inactive | inactive | inactive | inactive | inactive | inactive |  | inactive
12 | O=C(O)CC(C(=O)O)S(=O)(=O)O (centres undefined) | inactive | inactive | inactive | inactive | inactive | inactive | inactive | inactive | inactive | inactive | inactive | inactive | inactive | inactive | inactive | inactive |  |  |  | inactive
13 | CCCOC(=O)CC | inactive | inactive | inactive | inactive | inactive | inactive | inactive | inactive | inactive | inactive | inactive | inactive |  | inactive | inactive |  | inactive | inactive |  | inactive
14 | CC(C)(CCC(=O)O)C(=O)O | inactive | inactive | inactive | inactive | inactive | inactive | inactive | inactive | inactive | inactive | inactive | inactive | inactive | inactive |  | inactive |  | inactive |  | 
15 | CC1=NN(c2cccc(S(=O)(=O)O)c2)C(=O)C1 | inactive | inactive | inactive | inactive | inactive | inactive | inactive | inactive | inactive | inactive |  | inactive |  | inactive |  | inactive | inactive | inactive | inactive | inactive
